Measured values as given in PubChem BioAssay (Tox21).
Active and inactive are the calls of the source. Calls come from the whole dose curve; as a rule, active = well fitted activation curve with a large enough effect in the repeat runs; inconclusive = weak or mixed curves; inactive = flat fitted curve, though single readings scatter.

experiment: A CellTox Green Cytotoxicity Assay to monitor cytotoxicity in HepG2 cells - 0 hour (AID 1224882); conditions: CellTox Green fluorescence; series mostly up to 76.8 µM; cytotoxicity: at the top concentration; note: nearly all actives have a fitted effect of over 35% in size
Text: National Center for Advancing Translational Sciences [NCATS]
NIH Chemical Genomics Center [NCGC]
U.S. Environmental Protection Agency [EPA]
National Institutes of Environmental Health Sciences [NIEHS]
National Toxicology Program [NTP]
Cell-based models are critical for drug discovery. Determining the natural cytotoxic effects resulting from test compounds is an essential research activity. A CellTox Green Cytotoxicity Assay to monitor cytotoxicity in real time of continues cell culture during 40 hours of the compound treatment was used to screen Tox21 10K library compounds in HepG2 cells. CellTox Green Cytotoxicity Assay is a nonlytic, homogeneous, biofluorescent method to measure cytotoxicity in cell culture after experimental manipulation. The assay system uses a proprietary asymmetric cyanine dye that is excluded from viable cells but preferentially stains the dead cell's DNA. […] Viable cells produce no appreciable increases in fluorescence. Therefore, the fluorescence signal produced by the binding interaction with dead cell DNA is proportional to cytotoxicity.
The mixture of HepG2 cell suspension and reagents were dispensed at 600cells/6 ul/well in 1536-well tissue culture treated black solid bottom plates using a Multidrop dispenser. After the assay plates were incubated at a 37 C/5% CO2 incubator for 5 hours, 23 nL of compounds dissolved in DMSO, positive and negative controls was transferred to the assay plate by a pintool work station. The plates were incubated at 37 C for 40 hours. The fluorescence intensity were measured at 0h, 8h, 16h, 24h, 32h and 40h time points using ViewLux plate reader during compound treatment.
% is set by controls: 0 for no effect and ±100 for the full control effect.

Compound | cytotoxicity
CC1(C)C(=O)N(Cl)C(=O)N1Br | 2.82% (inactive)
NC/C=C/C(=O)O | -8.43% [at 35.3 µM] (inactive)
CCCCCCCCCC/C=C/C#N | -0.606% (inactive)
Cc1c[nH]c(=S)[nH]c1=O | 3.84% (inactive)
CCC(=O)O[C@]1(C(=O)SCF)[C@H](C)C[C@H]2[C@@H]3C[C@H](F)C4=CC(=O)C=C[C@]4(C)[C@@]3(F)[C@@H](O)C[C@@]21C | 2.27% [at 35.3 µM] (inactive)
CCCc1c2oc(C(=O)O)cc(=O)c2cc2c(=O)cc(C(=O)O)n(CC)c12 | 2.09% [at 35.3 µM] (inactive)
COc1cc(Cl)ccc1Cl | 0.331% (inactive)
CCC/C=C/CO | -1.64% (inactive)
CCC(=O)c1ccc2c(c1)N(CCCN(C)C)c1ccccc1S2 | -16.3% [at 35.3 µM] (inactive)
NNS(=O)(=O)c1ccc(Oc2ccc(S(=O)(=O)NN)cc2)cc1 | 5.2% (inactive)
CC(C)=CCC[C@](C)(O)[C@@H]1CC=C(C)CC1 | -4.49% (inactive)
CCc1nnc(NS(=O)(=O)c2ccc(N)cc2)s1 | 5.94% [at 35.3 µM] (inactive)
O=C(O)[C@@H](O)[C@H](O)[C@H](O)[C@@H](O)C(=O)O | 3.19% [at 35.3 µM] (inactive)
CC(C)NCC(O)COc1ccc(CCOCC2CC2)cc1 (stereo not given) | 4.92% [at 35.3 µM] (inactive)
CNCCC(Oc1ccccc1OC)c1ccccc1 (stereo not given) | -0.569% [at 35.3 µM] (inactive)
OCCN(CCO)CCN(CCO)CCO | 1.15% (inactive)
CC[C@H]1CC[C@H](NCc2cc3c(cc2OC)[C@H]2C[C@H]2C(=O)N3C)[C@H](c2ccccc2)N1 | 5.2% (inactive)
COc1ccc2nc(NC(=O)Nc3ccccc3)sc2c1 | 8.67% [at 35.3 µM] (inactive)
CCCN(CCC)C(=O)C(CCC(=O)O)NC(=O)c1ccccc1 (stereo not given) | -2.38% [at 35.3 µM] (inactive)
Nc1ccc2ccccc2c1S(=O)(=O)O | 2.88% (inactive)

Compound | cytotoxicity
Cc1nc(N)nc(N)c1-c1ccc(Cl)c(Cl)c1 | 3.85% [at 35.3 µM] (inactive)
O=C1C=CC(=O)O1 | -1.22% (inactive)
CC(=O)N[C@@H](CC(C)C)C(=O)O | 4.95% [at 35.3 µM] (inactive)
O=c1[nH]c(=O)n([C@H]2C[C@H](O)[C@@H](CO)O2)cc1C(F)(F)F | 3.25% [at 35.3 µM] (inactive)
O=C1CCCCCCCCCCC(=O)OCCO1 | 0.447% (inactive)
c1ccc(CN(CC2=NCCN2)c2ccccc2)cc1 | 15.9% [at 35.3 µM] (inactive)
CN(CCCN1c2ccccc2CCc2ccccc21)CC(=O)c1ccc(Cl)cc1 | 6.36% [at 35.3 µM] (inactive)
C=CC1CO1 (stereo not given) | -1.08% (inactive)
Cc1cc(S(=O)(=O)O)c(N)cc1Cl | 3% (inactive)
CCCCNC(=S)NCCCC | -0.368% (inactive)
CC(C)(C)c1ccc(OC(=O)c2ccccc2O)cc1 | -6.8% (inactive)
CC(C)(CO)[C@@H](O)C(=O)NCCC(=O)O | 5.4% (inactive)
CC(C)O | 5.91% (inactive)
COC(=O)C(C)O (stereo not given) | -0.622% (inactive)
Cc1ncc(CO)c(CN)c1O | -1.72% [at 35.3 µM] (inactive)
O=c1[nH]cnc2c1ncn2[C@@H]1O[C@H](CO)[C@@H](O)[C@H]1O | -5.55% [at 35.3 µM] (inactive)
CCN(CC)C(=O)N(CC)CC | 8.22% (inactive)
CC(C)C1=CC2=CC[C@@H]3[C@](C)(CCC[C@@]3(C)C(=O)O)[C@H]2CC1 | 3.15% (inactive)
CC(C)S | 1.91% (inactive)
O=C(O)CN(CCN(CC(=O)O)CC(=O)O)CCN(CC(=O)O)CC(=O)O | 20.5% [at 15.8 µM] (inactive)
